# Measured values reported in PubChem BioAssay AID602412 (Johns Hopkins Ion Channel Center, 2012).
# Some of the results follow. The source made the active and inactive calls.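 Rule for the calls: active = calcium signal rise, corrected for plate position, at least 3 library SD high, with starting brightness within 5 such deviations; inactive = the rest.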
# Biological target: Mas-related G-protein coupled receptor member X1 (Homo sapiens) (UniProt Q96LB2)
# Test: MrgX1 receptor agonists, duplicate retest, confirmation, HEK293 cells, Fluo-4 calcium flux (AID 602412)
# Conditions: MrgX1-HEK293, Fluo-4 calcium fluorescence, FDSS; at 10 µM; hits give high values
# Mas-related G-protein coupled receptor member X1 (Homo sapiens), sequence (Q96LB2 whole entry, looked up): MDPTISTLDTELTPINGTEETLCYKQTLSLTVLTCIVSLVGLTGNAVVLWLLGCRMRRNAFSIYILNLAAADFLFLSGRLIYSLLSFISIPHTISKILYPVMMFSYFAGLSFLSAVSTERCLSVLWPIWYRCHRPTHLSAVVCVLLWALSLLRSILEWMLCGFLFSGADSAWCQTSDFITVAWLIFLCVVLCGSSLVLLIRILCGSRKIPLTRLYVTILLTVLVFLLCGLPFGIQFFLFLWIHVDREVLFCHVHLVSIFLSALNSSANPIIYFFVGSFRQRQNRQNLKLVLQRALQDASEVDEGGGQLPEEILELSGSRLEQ
smiles,measurement,value
CCCCC(=O)N/N=C/c1c(O)n(CC)c(=S)n(CC)c1=O,activation,372% (active)
